Assay results from ChEMBL document CHEMBL4513216, “Probing the Open Global Health Chemical Diversity Library for Multistage-Active Starting Points for Next-Generation Antimalarials” (ACS Infect Dis, 2020).
The campaign covered roughly 69,000 compounds. About 8,600 (12%) showed an effect of 50% or more. Only a selection was taken, and strong results are over-represented in it overall.

What follows are compounds tested on Plasmodium berghei (assay: Screen against P. berghei liver stage (PbLuc), transformed with Luciferase, at 10uM). Conditions: tested at 10 uM.
Type: functional, HepG2

| Compound | INHIBITION [%] |
| --- | --- |
| Cc1ccccc1C(=O)N1CCC2(CCCN2CCN(C)C)CC1 | -35.6 |
| COc1ccccc1CN1C(=O)O[C@@H]2CN(S(=O)(=O)N(C)C)C[C@@H]21 | 7.97 |
| O=C(c1ccon1)N1CCCCC1c1nc2cc(F)ccc2[nH]1 (stereo unspecified) | 62.9 |
| Cc1ccc(C#N)c(N2CCCC(c3nccn3Cc3cscn3)C2)n1 (stereo unspecified) | 56.7 |
| Cc1cc(OCC(=O)N2CCCC2c2noc(C)n2)no1 (stereo unspecified) | 2.97 |
| CCc1cnc(N2CC3(CCN(Cc4ccsc4)C3)C2)nc1 | 7.39 |
| CN1CSC[C@H]1C(=O)N1CCC(CCc2ccccc2)CC1 | -29 |
| O=C(O)c1cc(-c2ccccc2)ns1 | 45.9 |
| O=C(COc1ccccc1)N1C[C@@H]2COC[C@]2(COc2cccnc2)C1 | 50.3 |
| CCc1cc(CN(C)C(=O)CN2CC(c3ccccc3)CC2=O)on1 (stereo unspecified) | 9.91 |
| Cc1cnn(CC2CCCN2C(=O)c2cc3c(F)cccc3[nH]2)c1 (stereo unspecified) | 24.6 |
| CCOC(=O)CCNC(=O)c1nc(OCC)ccc1Cl | 6.285 |
| Cn1cc(N2CC3(CCN(CC4CC4)C3)CC2=O)cn1 (stereo unspecified) | 15.3 |
| Cc1noc(CNc2cc3c(cc2Cl)NC(=O)CO3)n1 | 3.13 |
| c1cnc(-c2nc(CN3CCN(CC4CC4)CC3)cs2)nc1 | 77.85 |
| c1cnn(CC2CCCN2c2ncnc3c2CCC3)c1 (stereo unspecified) | 59.7 |
| COC(=O)c1sccc1CN1CCN(C(=O)c2ccc(C)o2)CC1 | 30.9 |
| COCC1CN(Cc2c(C)noc2C)Cc2ccnn2C1 (stereo unspecified) | 15.9 |
| Cc1cccc(C(=O)N2CCN(C(=O)Cc3ccccn3)CC2)c1C | 31.8 |
| CCN(CC)S(=O)(=O)c1ccc2c(c1)N(Cc1ccccn1)C(=O)CS2 | 13.1 |
| CN(CCc1ccncc1)CCc1nccs1 | 79.5 |
| Cc1cc(C(=O)N2C[C@@H]3C(CN(C)CCc4ccccn4)[C@@H]3C2)c(C)o1 (stereo partly specified) | 41.5 |

| Compound | INHIBITION [%] |
| --- | --- |
| CCC(=O)N1CCC2(CCN(Cc3cccc(F)c3)CC2)CC1 | -6.97 |
| CC(C)CCc1noc(C[S+]([O-])CC(=O)NCc2ccccc2)n1 (stereo unspecified) | 55.3 |
| CC(C)N(CCS(C)(=O)=O)Cc1csc(-c2ccccc2F)n1 | 33.2 |
| O=C(c1cscn1)N1CCC2(CN(Cc3nccs3)C2)C1 | 15.9 |
| CCn1ccnc1CN1CCCN(C(=O)c2ccsc2)CC1 | 16.165 |
| COc1ccccc1CCNC(=O)N(C)C(C)CS(C)(=O)=O (stereo unspecified) | 38.7 |
| COc1ccc(-c2nnc(SCC(=O)NCC(C)C)[nH]2)c(OC)c1 | -30.8 |
| Cn1nc(COc2cncnc2)c2c1CCN(Cc1ccccn1)C2 | 24.9 |
| COc1ncccc1NC(=O)N(CC(C)C)C1CC1 | -2.19 |
| CCN1CCc2nc(N3CCOCC3)nc(NC(C)C)c2C1 | 24 |
| OC1CCN(c2nc(-c3ccccc3)no2)CC1 | -3.74 |
| CS(=O)(=O)N1C[C@H]2CCCN(Cc3nccs3)[C@H]2C1 | 33.4 |
| CN(C(=O)Cc1cccs1)C1CCN(c2ccccn2)CC1 | 54.4 |
| Cc1occc1C(=O)N1Cc2nccn2CC(CN2CCOCC2)C1 (stereo unspecified) | 5.89 |
| Cc1n[nH]c(C2CN(C(=O)c3csnn3)CCO2)n1 (stereo unspecified) | 35.1 |
| CN(Cc1cccc(F)c1)Cc1nc2c(cnn2C)c(=O)[nH]1 | 23.7 |
| Cc1cccc(CN2C(=O)CCC23CCN(C(=O)c2ccco2)CC3)n1 | -24.5 |
| OC1(Cn2ccc3ccncc32)CCN(Cc2ccccn2)CC1 | 37 |
| CCS(=O)(=O)N1CCc2c(CN(C)Cc3ccco3)cncc2C1 | 20.2 |
| CC(=O)N1CCN(CCCSCc2ccccc2)CC1 | -23.5 |
| CCNc1c(NC(=O)C(C)(C)C)c(=O)oc2ccccc12 | -3.83 |
| CCc1noc(CN(CC)C(=O)CC2C(=O)NCCN2CC=C(C)C)n1 (stereo unspecified) | 16.9 |

| Compound | INHIBITION [%] |
| --- | --- |
| Cc1ccnc(NC(=O)C(C)Cn2cncn2)c1 (stereo unspecified) | 28.4 |
| O=C(c1cc2c(s1)CCCC2)N1CCCC1Cn1cccn1 (stereo unspecified) | 0.411 |
| c1cncc(N2CCOC3(CCCN(c4nncs4)C3)C2)c1 (stereo unspecified) | 26.3 |
| CC(C)C(=O)NC1CCCN(C(=O)c2cc(Cl)ccc2O)C1 (stereo unspecified) | 18.2 |
| O=C(NCc1nccn1CCc1ccccc1)NCC1(O)CCC1 | -4.15 |
| Cc1csc(N2CCCN(C(=O)Cc3ccc(C)s3)CC2)n1 | 69.8 |
| CN(C)CCN(Cc1cccc(C(F)(F)F)c1)C(=O)c1cc[nH]n1 | 22.4 |
| COc1ccc(Cl)cc1C(=O)N1C[C@H](C(C)C)[C@@H](N)C1 | -0.55 |
| COCCCNC(=O)c1c(C)noc1C(C)C | -33.7 |
| CS(=O)(=O)N1CCCCC12CCN(c1nncs1)CC2 | 55.5 |
| NS(=O)(=O)N1CCc2ccc(NC(=O)Cc3ccc(F)cc3)cc21 | 22.9 |
| COCCC(=O)N1CC2(CCN(c3ccccc3)C2)C1 | 12.1 |
| CCCN1CCC(CNC(=O)C2(c3cc(C)cc(C)c3)CCC2)C1 (stereo unspecified) | 25.1 |
| O=C(c1c[nH]nn1)N1CCCC1C1CCCCC1 (stereo unspecified) | 53.8 |
| CCn1cc(CN2C[C@@H]3CCCN3C[C@H]2CCSC)cn1 | 35.2 |
| CCOc1ccc(S(=O)(=O)N(CCOC)Cc2ccncc2)cc1F | 58.8 |
| Cc1ccccc1NC(=O)Nc1c[nH]c(=O)[nH]c1=O | 35.7 |
| COc1ccc(C[C@H]2CN(c3nnc(C)s3)CC[C@H]2OC)cc1 | 61.9 |
| O=C(NCCCn1nc2ccccn2c1=O)NC(C1CC1)C1CC1 | 16.3 |
| CN(C)C(C(=O)N1CCN(CCn2cccc2)CC1)c1cccc(F)c1 (stereo unspecified) | 44.7 |
| CC(Nc1cccc2c1OCCO2)C(=O)Nc1ccc(S(N)(=O)=O)cc1 (stereo unspecified) | -24.9 |
| COc1cc(C2c3c(n[nH]c3C)N=C3COC(=O)C32)cc(Br)c1O (stereo unspecified) | 62.3 |

| Compound | INHIBITION [%] |
| --- | --- |
| C[C@@H]1CN(c2nc(N)nc3c2CCC3)CC[C@@]1(O)C1CCC1 | 83.3 |
| CCc1nc(C2CCCN(C(=O)c3ccc(OC)cc3)C2)no1 (stereo unspecified) | -31.8 |
| CC(C)S(=O)(=O)N1CCC(c2cc3n(n2)[C@@H](C(F)(F)F)C[C@@H](C)N3)CC1 | 48.4 |
| Cc1n[nH]c(C(=O)NCc2ccnc(OCC(F)(F)F)c2)c1Br | 81.5 |
| CNc1cncc(C2CCN(C(=O)c3coc(C)n3)CC2)n1 | 58 |
| CC(=O)N1CCCN(Cc2csc(-c3ncccn3)n2)CC1 | 30.8 |
| Cc1cc(C)n(C2CCCN(C(=O)CCc3nccs3)C2)n1 (stereo unspecified) | 21.6 |
| CN(Cc1ccccn1)C(=O)c1nn(C)c2c1CCN(CC1CC1)C2 | 48.2 |
| CNc1nc(C)c(C(=O)N2CCCCC2CN2CCCCCC2)s1 (stereo unspecified) | 50 |
| OC(COCc1ccccc1)CN1CC(n2cccn2)C1 (stereo unspecified) | 39.6 |
| Cc1ccc(C(=O)NC2CC2)c(-n2cnnn2)c1C | 28.6 |
| Cc1nc(N2CCOCC2)sc1C(=O)NCC(C)(C)N1CCCCC1 | -4.87 |
| Cc1cc2c(=O)n(CCSc3ncn[nH]3)cnc2s1 | 29.4 |
| Cc1cnc(NC(C)Cc2cnccn2)nc1N(C)C (stereo unspecified) | 0.705 |
| COc1ccccc1N1CCN(C(=O)CCn2ccc(C)n2)CC1(C)C | 8.48 |
| O=C(Cn1cc(-c2ccccc2)cn1)N1CCNC1=O | -7.53 |
| CC(=O)N1CCCC2(CCN(C(=O)c3ccc(Cl)c(C(F)(F)F)c3)C2)C1 (stereo unspecified) | 32.2 |
| Cc1noc(C)c1C(=O)NCc1ccnc(OCC(F)(F)F)c1 | 63.6 |
| CN(Cc1ccccc1)CC(O)Cn1cnc2ccccc2c1=O (stereo unspecified) | 2.26 |
| c1csc(SCC2CN=C(N3CCOCC3)S2)c1 (stereo unspecified) | -12.9 |
| Cc1noc(C)c1CN1Cc2nccn2CC(CN2CCOCC2)C1 (stereo unspecified) | 18.3 |
| CC(C)c1ccc(CN2C(=O)C3(CCNCC3)Nc3ccccc32)cc1 | 80.9 |

| Compound | INHIBITION [%] |
| --- | --- |
| COc1cccc(C(=O)Nc2ccc(OC3CCN(C)CC3)cc2)c1 | 49.2 |
| Cc1ccc(C#N)c(N2CCC(c3nccn3Cc3cscn3)CC2)n1 | 23.9 |
| Cc1cnn(C2CCCN(C(=O)c3ccc(N4CCCC4)nn3)C2)c1 (stereo unspecified) | 25.1 |
| O=C(c1cn(-c2ccc(F)cc2)nn1)N1CCCC(n2cccn2)C1 (stereo unspecified) | -73.2 |
| O=S(=O)(c1ccccc1Cl)N1CCc2nc(C3CCNCC3)ncc2C1 | 75.6 |
| O=C(Cc1cnc(-c2c(Cl)cccc2Cl)s1)N1CCOCC1 | 19.3 |
| CCN(C)S(=O)(=O)N(Cc1cscn1)c1ccccc1 | 66.4 |
| CNC(=O)C(CCSC)NC(=O)c1ccc2ccccc2n1 (stereo unspecified) | 19.1 |
| CCn1ccnc1CN1CCN(CC(O)c2cccc(F)c2)CC1 (stereo unspecified) | -94.9 |
| CCS(=O)(=O)N1CCO[C@H]2[C@H](Oc3ncccc3F)CC[C@@H]21 | 17.4 |
| Cn1c(CN2CCCC(N3CCNC3=O)C2)cc(=O)n(C)c1=O (stereo unspecified) | 31.4 |
| CCNc1ncc(C(=O)N[C@H](C(N)=O)c2ccccc2)cn1 | 17.1 |
| CC(C)OCCCNC(=O)CS(=O)(=O)Cc1ccc(C(C)(C)C)cc1 | -27.8 |
| Cc1n[nH]c(C)c1NC(=O)CN1CCCC1c1c(C)nn(C)c1C (stereo unspecified) | 9.54 |
| Cn1ccc(CN2CCC3(CCCN3CC3CC3)CC2)n1 | 17.7 |
| Cc1nnc(N2CCCC3(CN(Cc4nccs4)CCO3)C2)o1 (stereo unspecified) | 8.67 |
| CCn1ccnc1CN(C)C1CCCN(Cc2ccccc2F)C1 (stereo unspecified) | -11.3 |
| O=C(NCc1cn2c(n1)CN(Cc1ccncc1)CC2)C1CCC1 | 43.9 |
